# Measured values from the supplement of paper PMC3724861.
# The sample as a whole holds a higher share of hits than the screen did. The true hit rate is not given. A number with no mark means an inactive call.
# System: T1, Caupolican (Caup) homeodomain DNA-binding domain
# T1 sequence: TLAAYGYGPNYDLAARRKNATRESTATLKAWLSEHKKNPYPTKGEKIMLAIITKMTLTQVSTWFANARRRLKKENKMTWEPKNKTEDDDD
# Assay: PBM E-score (8-mer, recovered from the published 9-mer minima) (E-score (dimensionless, -0.5 to 0.5)); Drosophila protein; higher = stronger relative binding preference, active = 0.31 or more
# Method: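 Protein binding microarray (PBM): in vitro transcribed/translated Caupolican (Caup) homeodomain DNA-binding domain (residues 214-303) applied at 100 nM to a universal 8-mer PBM array (Agilent AMADID 015681). The 8-mer enrichment score (E-score, range -0.5 to 0.5) was computed, and each 9-mer score is the minimum E-score of its two constituent 8-mers. The E-score is the same for a 9-mer and its reverse complement; 0.31 is the stated binding threshold.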
row,Sequence,PBM E-score
1,ACTATGTC,0.302
2,GTGTAGTA,0.357 (active)
3,CTGTTGTC,0.256
4,CAAACACA,0.265
5,CACCTACC,-0.0826
6,GCTATGTA,0.271
7,AACCGATG,0.0188
8,AACACCTA,0.183
9,AGTGCGGA,-0.0562
10,ACCGTGTA,0.359 (active)
11,AGATATTG,0.0643
12,GTCTGTTA,0.161
13,TCGGCAAA,-0.0466
14,GAAGAACA,0.3
15,ACTGTACA,0.257
16,CTTACAAC,0.333 (active)
17,CCTGTAAG,0.127
18,CAGTGTAA,0.218
19,GGACCCAC,-0.208
20,CGGCCCTC,-0.331
21,TACATAAA,0.329 (active)
22,AGTACACA,0.342 (active)
23,ACATGAGA,0.344 (active)
24,GCATGAAC,0.104
25,TCATGAGA,0.0179

row,Sequence,PBM E-score
1,AAGGACTA,0.0433
2,GACGCACA,-0.0232
3,GTTCCCAA,-0.045
4,AATACAAT,0.226
5,ATTACATG,0.447 (active)
6,ATCATGCC,0.0227
7,GACAAGGA,0.314 (active)
8,ACATAACA,0.332 (active)
9,GATATGAA,0.0673
10,GTTGTTAA,0.349 (active)
11,ACAACGTA,0.255
12,CGTACAAA,0.18
13,ACTTCTCA,0.00621
14,AACATGCC,0.302
15,CCTGGCTA,-0.0965
16,CACAAGAA,0.0855
17,ATGTTAGC,0.314 (active)
18,CGCGTATA,-0.0122
19,CAGCCGCA,-0.26
20,GAGCTGTA,0.079
21,ATCTGATG,0.072
22,AGAAAGCA,0.0369
23,CTCTTCTA,-0.00512
24,CCCTTACA,0.152
25,AACGCAGA,-0.0244

row,Sequence,PBM E-score
1,ATATACTG,0.156
2,CTGTGTCA,0.142
3,CGTCTGTC,0.0202
4,ATGACAGA,0.22
5,AGACATTA,0.201
6,CAACTCAC,0.0566
7,CTGTATAC,0.246
8,ACAACAAA,0.323 (active)
9,CTTGTACC,0.389 (active)
10,CGTGTTAA,≥ 0.33 (active)
11,ACATGGTC,0.285
12,AGATACGC,-0.121
13,CCGTAAAA,-0.0169
14,GGATGTAC,0.305
15,ACAAGAAG,0.183
16,GCTGGTAC,0.0272
17,GATGTACC,0.366 (active)
18,GCCCTAAC,-0.104
19,GGTAACAA,0.316 (active)
20,AACATAGA,0.232
21,ATTGTAAA,0.246
22,ACCATGGA,0.0206
23,CGGTCTTA,-0.00157
24,ATGTGTCA,0.297
25,ACATGGTA,0.418 (active)

row,Sequence,PBM E-score
1,GATAGATA,0.08
2,GATGTCTA,0.23
3,CACATGTC,0.387 (active)
4,AAGGGCGC,-0.172
5,CGTAGGTC,-0.0431
6,CAAATACA,0.245
7,ACATGCAG,0.294
8,AGGTAAAA,0.0159
9,CTAGCAAC,0.101
10,ATGTAAAG,0.317 (active)
11,GACCGCAC,-0.162
12,CATGTACG,0.409 (active)
13,GACAAACA,0.312 (active)
14,GAATGTAC,0.165
15,CTAGAAAA,0.0157
16,AATGTAGG,0.116
17,ACCCGGGC,-0.196
18,CCGGAGAG,-0.159
19,GCGACCGC,-0.261
20,AAAGTCAC,0.0854
21,AACAACGC,0.182
22,ATATGTGG,0.182
23,ATGGTACC,0.0486
24,ACCCGATC,-0.0489
25,ACCTAGAA,0.08

row,Sequence,PBM E-score
1,CTCCAGTC,-0.121
2,CATGTATA,0.418 (active)
3,TACACGCA,0.29
4,ACACGAAG,0.174
5,AGGCAAGC,-0.0636
6,AGTTCTAT,0.0299
7,ACTTGTTA,0.368 (active)
8,CGTGTGTA,0.283
9,AATTTTCT,0.0254
10,CTGTGTAA,0.294
11,ATGCATGC,0.107
12,TATGTACA,0.427 (active)
13,ATGGCCCC,-0.175
14,AGTACCAG,0.0977
15,CTCCCGAA,-0.138
16,AGAGCAAG,0.0346
17,CCAGTACA,0.3
18,CCGTACAA,0.152
19,CTGGGCTC,-0.186
20,CCACTCGG,-0.158
21,GCACACCC,-0.143
22,CAATGCTG,-0.0134
23,TGTCATAA,0.338 (active)
24,GTATACAC,0.249
25,AACATGTG,0.402 (active)

row,Sequence,PBM E-score
1,CTAGTACA,0.337 (active)
2,TAATGACA,0.331 (active)
3,CATACACG,0.325 (active)
4,AACAAAAA,0.141
5,CTAACATA,0.28
6,AGCGTACC,-0.17
7,GGAGTGGA,-0.133
8,AGCATGTG,0.222
9,GACTATGA,0.0441
10,TCAGTTAA,0.0667
11,AATCGTGA,0.102
12,CTGAACAC,0.235
13,ATTACAAA,0.259
14,GTAACAAA,0.217
15,ATATTACC,0.186
16,CACATAAC,0.223
17,ACAAGCAC,0.246
18,AAAGCCCC,-0.238
19,ATGTGTAG,0.193
20,GAGCTCAA,-0.094
21,GGATCGCA,0.00822
